Shown is part of a subset that was picked to be rich in hits.
IL1B secr inh – qHTS for Inhibitors of Inflammasome Signaling: IL-1-beta AlphaLISA Primary Screen; AID 743279, 2014; THP-1 LPS/ATP IL-1B secretion, AlphaLISA, 16 h; stronger effect = lower value; activity change, % at 57.5 µM; 4.7% of 360,000 active; in the data active = activity change below about -50%; inconclusive = mostly about -30% to -49%
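THP-1 cells pretreated 1 hr with compounds (up to 57.5 uM final), then stimulated with LPS (250 ng/mL final) plus ATP (1.25 mM final); secreted IL-1B measured by AlphaLISA after 16 hr, decreased signal indicating inhibition.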
TDP1 cell CPT – qHTS for Inhibitors of human tyrosyl-DNA phosphodiesterase 1 (TDP1): qHTS in cells in presence of CPT. chicken DT40 Tdp1-/-;hTDP1 cells + 20 nM CPT, ATP luminescence, 48 h. Potency, µM (doses to about 46.2 µM), inactives show at the highest dose activity change, negative = growth inhibition, usual class: inhibitors. 12% of 420,000 active; note: potency is the fitted concentration of half-maximal effect; nearly all actives have a fitted effect of over 55% in size
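Chicken DT40 Tdp1-/- cells complemented with human TDP1, 400 cells/well, exposed to compounds plus 20 nM camptothecin for at least 48 h at 37 C; viability read as ATP content by CellTiter-Glo luminescence.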
HT1080 IDH1KD tx – qHTS for induction of synthetic lethality in tumor cells producing 2HG: qHTS for the HT-1080-IDH1KD cell line. HT-1080 IDH1 knockdown viability, ATP luminescence, 48 h. 2% of 360,000 active. Potency, µM (titrated, usually from 46.1 µM), for inactives: top-dose activity, negative = toxicity, actives largely listed as cytotoxic;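 note: potency is the fitted concentration of half-maximal effect; 0% = DMSO wells and -100% = cell-free medium wells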
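IDH1KD HT-1080 cells, 750/well, RPMI + 5% FBS; compound pinned after 2 h settling; 48 h, 37 °C; CellTiter-Glo luminescence; % activity normalised to DMSO and no-cell wells; curves fitted, classed by r2 and efficacy.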
12-LOX inh – Primary qHTS assay for inhibitors of human arachidonate 12S-lipoxygenase (ALOX12): Round 2. Polyunsaturated fatty acid lipoxygenase ALOX12 (Homo sapiens), P18054. purified 12hLO, xylenol orange hydroperoxide absorbance. Potency, µM (doses to about 108 µM), inactives show top-dose activity change, negative = inhibition, hits mostly inhibitors. 1.1% of 580,000 active. AID 1671190, 2021; note: potency is the fitted concentration of half-maximal effect
Target sequence (P18054 whole entry, looked up): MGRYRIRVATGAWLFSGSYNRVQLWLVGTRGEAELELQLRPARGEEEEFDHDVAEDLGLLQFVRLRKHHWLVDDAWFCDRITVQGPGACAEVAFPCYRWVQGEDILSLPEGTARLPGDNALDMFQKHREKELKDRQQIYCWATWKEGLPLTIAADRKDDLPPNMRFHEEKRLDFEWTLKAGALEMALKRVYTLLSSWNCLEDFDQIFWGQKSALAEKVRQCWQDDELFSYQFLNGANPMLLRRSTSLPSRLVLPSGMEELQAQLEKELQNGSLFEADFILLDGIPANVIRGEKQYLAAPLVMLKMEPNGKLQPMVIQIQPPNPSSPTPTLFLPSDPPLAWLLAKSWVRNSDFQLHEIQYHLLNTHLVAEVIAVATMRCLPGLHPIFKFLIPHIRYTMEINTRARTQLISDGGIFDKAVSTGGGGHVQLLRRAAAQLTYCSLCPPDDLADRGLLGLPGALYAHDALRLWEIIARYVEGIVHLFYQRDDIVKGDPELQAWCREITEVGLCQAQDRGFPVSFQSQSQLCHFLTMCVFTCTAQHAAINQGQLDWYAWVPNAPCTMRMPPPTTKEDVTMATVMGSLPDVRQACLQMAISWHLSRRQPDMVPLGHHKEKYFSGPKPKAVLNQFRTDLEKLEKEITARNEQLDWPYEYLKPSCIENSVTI
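Purified human 12hLO at 150 nM in 25 mM Hepes, 0.01% Triton X-100, pH 7.0, preincubated 15 min at room temperature with compound. Reaction started with 40 uM arachidonic acid, 30 min at room temperature. Hydroperoxide measured by Fe-xylenol orange, 573/405 nm absorbance ratio.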
HT1080-NT tox – qHTS for induction of synthetic lethality in tumor cells producing 2HG: qHTS for the HT-1080-NT fibrosarcoma cell line | HT-1080-NT fibrosarcoma viability, CellTiter-Glo ATP luminescence, 48 h | Potency, µM (titrated, usually from 46.1 µM), for the others: at the top dose activity, negative = less viability, actives largely listed as cytotoxic | 1.6% of 360,000 active;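 note: NT is the 2HG producing partner of a matched IDH1 knockdown line; potency is the fitted concentration of half-maximal effect; 0% = DMSO-treated cells and -100% = media-only wells without cells; nearly all actives have a fitted effect of over 55% in size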
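A 48-hour cytotoxicity screen used HT-1080-NT cells plated 2 hours before compound delivery. ATP-based CellTiter-Glo luminescence measured viability, normalized to DMSO and no-cell controls.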
TDP1 cell noCPT – qHTS for Inhibitors of human tyrosyl-DNA phosphodiesterase 1 (TDP1): qHTS in cells in absence of CPT | AID 686978, 2013 | 15% of 420,000 active | Potency, µM (highest dose often 46.2 µM), inactives show at the highest dose activity change, negative = growth inhibition, actives largely listed as inhibitors | DT40 Tdp1-/- hTDP1 cells, no CPT, ATP luminescence, 48 h; note: potency is the fitted concentration of half-maximal effect; nearly all actives have a fitted effect of over 55% in size
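Growth of hTDP1-complemented DT40 Tdp1-knockout cells is measured by ATP luminescence after at least 48 hr compound exposure at 37 °C, with DMSO substituting for the 20 nM CPT used in the parallel screen.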
* = called active by the depositor; [ ] = dose if it differs, or a comment. Unless noted, calls come from the whole dose curve; as a rule, active = well fitted curve in the direction sought with a large enough effect; inconclusive = small, poorly fitted or top-dose-only effect, or another doubt; inactive = no such curve, though single readings can be large; an effect the other way counts as inactive or inconclusive. Unless noted, % is set by controls: 0 for no effect and ±100 for the full control effect.

Results for COc1ccc(/C=C/C(=O)C2CC2)cc1COc1cccc(C)c1C ?
IL1B secr inh: -62*; TDP1 cell CPT: inconclusive; HT1080 IDH1KD tx: inconclusive; 12-LOX inh: inconclusive; HT1080-NT tox: inconclusive; TDP1 cell noCPT: 23µM*

Results for COc1ccc(CCC(=O)Nc2nnc(C)s2)cc1 ?
TDP1 cell CPT: inconclusive; HT1080 IDH1KD tx: 8%; 12-LOX inh: 0%; HT1080-NT tox: 23%; TDP1 cell noCPT: -20%

How did CCOC(=O)c1cnc(SC2CC(=O)N(c3ccc(OC)c(OC)c3)C2=O)nc1N (stereo not drawn) do in these assays?
IL1B secr inh: 18; TDP1 cell CPT: 21µM*; HT1080 IDH1KD tx: 14%; 12-LOX inh: -7%; HT1080-NT tox: -2%; TDP1 cell noCPT: inconclusive

Results for CN(C(=O)COC(=O)CSc1ccc([N+](=O)[O-])cc1)c1ccccc1 ?
IL1B secr inh: 0; TDP1 cell CPT: 23µM*; HT1080 IDH1KD tx: -4%; 12-LOX inh: inconclusive; HT1080-NT tox: -4%; TDP1 cell noCPT: 29µM*

Results for O=C(CCc1ncc(-c2c(F)cccc2F)o1)Nc1ccccn1 ?
12-LOX inh: 36%

Results for COc1ccc(NC(=O)C(C)Oc2ccc(C)c(C)c2)c2cccnc12 (stereo not drawn) ?
12-LOX inh: -9%

What do the screens show for `O=C(CSc1ccc(F)cc1)Nc1ccccc1Br`?
IL1B secr inh: 9; TDP1 cell CPT: 3%; HT1080 IDH1KD tx: 16%; 12-LOX inh: 2%; HT1080-NT tox: inconclusive; TDP1 cell noCPT: 0%

Results for COc1ccc(-n2c(=O)c(CCc3ccccc3)nc3cnc(N4CCN(C)CC4)nc32)cc1 ?
TDP1 cell CPT: -10%; 12-LOX inh: 13µM*; TDP1 cell noCPT: -25%

What do the screens show for `C(=N\N=C\c1c[nH]c2ccccc12)/c1c[nH]c2ccccc12`?
12-LOX inh: -6%

How did O=C(NC1CCCC1)c1ccc(CSc2nc3cccnc3n2Cc2ccccc2)cc1 do in these assays?
TDP1 cell CPT: inconclusive; 12-LOX inh: 2%; TDP1 cell noCPT: 16µM*

What do the screens show for `CCN(CC)S(=O)(=O)c1ccc2c(c1)CC(C(=O)NCCc1ccc(SC)cc1)N2C(C)=O` (stereo not drawn)?
12-LOX inh: 18%

How did COc1cc([N+](=O)[O-])cc(/C=N/NC(=O)C(C)Nc2cccc3ccccc23)c1O (stereo not drawn) do in these assays?
IL1B secr inh: 55; TDP1 cell CPT: 16µM*; HT1080 IDH1KD tx: 18µM*; 12-LOX inh: inconclusive; HT1080-NT tox: inconclusive; TDP1 cell noCPT: inconclusive

How did CN(C)c1ccc(/C=C2\C(=O)/C(=C/c3ccc(N(C)C)cc3)c3ccccc32)cc1 do in these assays?
TDP1 cell CPT: inconclusive; TDP1 cell noCPT: 7.1µM*
